Bioassay records as filed in PubChem BioAssay.
FLuc counter = inhibits or activates purified firefly luciferase, miR-21 counter-screen; P08659; purified FLuc, Km substrates, luminescence inhibition; Potency, µM (titrated, usually from 57.5 µM), for inactives: at the highest dose activity change, negative = inhibition, actives largely listed as inhibitors; 6.9% of 360,000 active; AID 588342;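 note: plate controls were vehicle for no effect and reference inhibitor for full effect; nearly all actives have a fitted effect of over 55% in size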
Target sequence (P08659 whole entry, looked up): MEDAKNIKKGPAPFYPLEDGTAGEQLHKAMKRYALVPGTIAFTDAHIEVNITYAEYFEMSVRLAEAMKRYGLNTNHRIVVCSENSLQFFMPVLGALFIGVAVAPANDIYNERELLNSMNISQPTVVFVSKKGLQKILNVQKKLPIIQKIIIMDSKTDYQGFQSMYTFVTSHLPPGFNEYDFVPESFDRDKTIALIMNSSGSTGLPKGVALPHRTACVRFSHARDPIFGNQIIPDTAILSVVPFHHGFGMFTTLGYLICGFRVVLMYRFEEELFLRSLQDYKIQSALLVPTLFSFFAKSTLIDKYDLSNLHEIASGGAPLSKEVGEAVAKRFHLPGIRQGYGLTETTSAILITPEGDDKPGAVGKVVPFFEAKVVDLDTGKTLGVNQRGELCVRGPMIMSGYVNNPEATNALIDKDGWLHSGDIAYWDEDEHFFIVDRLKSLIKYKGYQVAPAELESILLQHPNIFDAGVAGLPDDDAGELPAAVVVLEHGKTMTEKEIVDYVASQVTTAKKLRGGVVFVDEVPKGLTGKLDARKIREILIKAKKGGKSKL
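Purified P. pyralis luciferase (10nM final) with 10uM D-luciferin and 10uM ATP (Km levels) in 50mM Tris acetate pH 7.5, 10mM Mg acetate, 0.01% Tween-20, 0.05% BSA; qHTS 6-point titration, ~60 µM downward; luminescence read.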
ELG1 genotox = genotoxicity induction in ELG1-luciferase HEK293T cells; AID 504466; Potency, µM (titrated, usually from 46 µM), inactives show top-dose activity change, positive = activation, most hits filed as activators; 1.3% of 330,000 active; HEK293T ELG1-luciferase reporter, luminescence, 16 h; note: % of control where 0% means no effect; nearly all actives have a fitted effect of over 60% in size
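16 hr compound incubation (37 °C, 5% CO2) of HEK293T cells carrying luciferase-tagged ELG1; luciferase then measured by ONE-Glo luminescence after 30 min at RT.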
SMN2 splice enh = enhancers of SMN2 splice variant expression. HEK293 SMN2-luciferase splicing reporter, luminescence, 30-36 h. Potency, µM (highest dose often 46.1 µM), inactives show top-dose activity change, positive = activation, hits mostly activators. 2.8% of 210,000 active. AID 1458; note: % of control where 0% means no effect; nearly all actives have a fitted effect of over 55% in size
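HEK293 cells carry an SMN2 […]–luciferase reporter in which exon 7 inclusion puts luciferase in frame. Cells were plated 10-12 h before compound addition, then incubated 30-36 h at 37C. ONE-Glo luminescence was read; sodium butyrate at 4.5 mM final served as control.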
NPC1 prom act = activators of NPC1 promoter | Huh7 NPC1 promoter luciferase reporter, 24 h | Potency, µM (titrated, usually from 9.22 µM), for inactives: at the highest dose activation, hits mostly activators | 2.4% of 320,000 active; note: % of control where 0% means no effect; nearly all actives have a fitted effect of over 60% in size
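Luminescence from an NPC1 promoter-driven luciferase reporter in stably transfected Huh7 cells was measured after 24 h compound treatment at 37 °C, followed by 10 min ambient incubation with luciferase detection reagent.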
ELG1 repair inh = inhibitors of ELG1-dependent DNA repair in HEK293T cells; Potency, µM (titrated, usually from 46.1 µM), for the others: top-dose activity change, negative = inhibition, actives largely listed as inhibitors; HEK293T ELG1-luciferase reporter, luminescence, 16 h; DNA damage induced by 5-fluorouridine; AID 504467; 2.3% of 330,000 active; note: % is set by controls: 0 for no effect and ±100 for the full control effect; nearly all actives have a fitted effect of over 55% in size
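DMSO vehicle served as the neutral condition. Each well held 2,000 cells given 5-fluorouridine plus compound; after 16 hr at 37 °C/5% CO2, ONE-Glo was added and luciferase measured 30 min later.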
Rab9 prom act = activators of Rab9 promoter. Huh7 Rab9 promoter-luciferase reporter, luminescence, 24 h. Potency, µM (series often up to 9.22 µM), inactives show at the top dose activation, negative = inhibition, most hits filed as activators. 2.8% of 320,000 active. AID 485297; note: % of control where 0% means no effect; nearly all actives have a fitted effect of over 60% in size
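Cell-based reporter: Huh7 stable for Rab9 promoter-driven luciferase, plated in reduced-serum medium with 10% FBS at 1500 cells/well, compound-treated 24 h at 37 °C, luminescence read after 10 min reagent.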
* marks the source's active call; other numbers are inactive results; [ ] = dose if it differs, or a comment. Sampled rows, rich in hits. Any-hit rate of the full collection: about 9.2%. Calls come from the whole dose curve; as a rule, active = well fitted curve in the direction sought with a large enough effect; inconclusive = small, poorly fitted or top-dose-only effect, or another doubt; inactive = no such curve, though single readings can be large; an effect the other way counts as inactive or inconclusive. Potency is the fitted concentration of half-maximal effect.

For Brc1ccc(-c2nc(-c3ccccc3)no2)o1 the results were FLuc counter 12µM*, ELG1 genotox 8.2µM*, SMN2 splice enh 18µM*, NPC1 prom act 3.5µM*, ELG1 repair inh inconclusive and Rab9 prom act 2.5µM*.
Screening O=C(Nc1ccccc1Cl)c1cc2ccccc2o/c1=N\O returned FLuc counter 2.1µM*, ELG1 genotox 16µM*, NPC1 prom act 3.2µM*, ELG1 repair inh inconclusive and Rab9 prom act 2.5µM*.
Screening Cc1cc(-n2c(C)cc(C(=O)COc3ccc4ccc(=O)oc4c3)c2C)no1 returned FLuc counter 17µM*, ELG1 genotox -2%, SMN2 splice enh -15%, NPC1 prom act -1%, ELG1 repair inh inconclusive and Rab9 prom act 7%.
COc1ccc(CCNC(=O)c2ccc(CNS(=O)(=O)c3cc(C)ccc3C)cc2)cc1OC was read as FLuc counter 2%, ELG1 genotox -11%, SMN2 splice enh -11%, NPC1 prom act -2%, ELG1 repair inh 21µM* and Rab9 prom act -1%.
For O=C(Nc1ccc(OC(F)(F)F)cc1)c1ccc2ccccc2n1 the results were FLuc counter inconclusive, ELG1 genotox 1%, SMN2 splice enh -43%, NPC1 prom act 1%, ELG1 repair inh -14% and Rab9 prom act 6%.
Screening Cc1ccc(CSc2nnc(C)c(=O)[nH]2)cc1 returned FLuc counter 17µM*, ELG1 genotox 11%, SMN2 splice enh -6%, NPC1 prom act -8%, ELG1 repair inh inconclusive and Rab9 prom act -2%.
`CCc1cccc(CC)c1-n1nnc2c(sc3nc(C)cc(C)c32)c1=O` gave FLuc counter -9% and SMN2 splice enh -5%.
CCCOc1ccc(C(=O)Nc2ccc(S(=O)(=O)Nc3onc(C)c3C)cc2)cc1 was read as FLuc counter 8.5µM*, ELG1 genotox 17%, SMN2 splice enh -24%, NPC1 prom act 3%, ELG1 repair inh inconclusive and Rab9 prom act 2%.
`O=C1/C(=C/c2ccncc2)CCC/C1=C\c1ccncc1` gave FLuc counter 0%, ELG1 genotox -23%, SMN2 splice enh -106%, NPC1 prom act -40%, ELG1 repair inh inconclusive and Rab9 prom act -32%.
For Cn1c(/C=N/c2nc3ccccc3[nH]2)nc2ccccc21 the results were FLuc counter 2%[2.3 µM], ELG1 genotox -1%, SMN2 splice enh 24%, NPC1 prom act 0%, ELG1 repair inh 12% and Rab9 prom act 0%.
`CCCCn1c(N)c(N(CC(C)C)C(=O)c2ccc3c(c2)NC(=O)C(C)S3)c(=O)[nH]c1=O` (stereo unspecified) gave FLuc counter 5%, ELG1 genotox 0%, NPC1 prom act 0%, ELG1 repair inh -3% and Rab9 prom act 7%.
For NS(=O)(=O)c1ccc(NC(=O)Nc2ccc3c(c2)OCO3)cc1 the results were FLuc counter 15µM*, ELG1 genotox inconclusive, NPC1 prom act inconclusive, ELG1 repair inh inconclusive and Rab9 prom act inconclusive.
Screening O=c1[nH]c2cc3c(cc2cc1C(c1nnnn1Cc1ccccc1)N1CCCc2ccccc21)OCO3 (stereo unspecified) returned FLuc counter -11%, ELG1 genotox 16%, SMN2 splice enh 3%, NPC1 prom act -3%, ELG1 repair inh 0.65µM* and Rab9 prom act -2%.
Screening N#C/C(=C\c1ccco1)c1nc2ccccc2s1 returned FLuc counter 1.7µM*, ELG1 genotox 7.3µM*, SMN2 splice enh 11µM*, NPC1 prom act 29%, ELG1 repair inh inconclusive and Rab9 prom act inconclusive.
Screening CSc1ccccc1OCc1cc(C(=O)N2CCSCC2)no1 returned FLuc counter inconclusive, ELG1 genotox -4%, NPC1 prom act 2.2µM*, ELG1 repair inh inconclusive and Rab9 prom act 1.4µM*.
CC1CCc2c(sc3nc(CN4CCOCC4)nc(N4CCc5ccccc5C4)c23)C1 (stereo unspecified) was read as FLuc counter 6%, ELG1 genotox -1%, SMN2 splice enh -10%, NPC1 prom act -1%, ELG1 repair inh inconclusive and Rab9 prom act -4%.
`CC1=NN(C(N)=S)C(=O)C1N=Nc1ccc([N+](=O)[O-])cc1` (stereo unspecified) gave FLuc counter 3.4µM*, ELG1 genotox inconclusive, NPC1 prom act inconclusive, ELG1 repair inh inconclusive and Rab9 prom act inconclusive.
`Clc1cccc(C2Nc3cccc4cccc(c34)N2)c1` gave FLuc counter inconclusive, ELG1 genotox -2%, NPC1 prom act 13%, ELG1 repair inh -5% and Rab9 prom act 8%.
Screening Cc1ccc(/C(N)=N/OC(=O)COc2ccccc2Cl)cc1 returned FLuc counter 19µM*, ELG1 genotox 23µM*, SMN2 splice enh 22%, NPC1 prom act 17%, ELG1 repair inh inconclusive and Rab9 prom act -6%.
O=C(NCc1ccco1)c1cc(S(=O)(=O)N2CCCC2)ccc1Cl was read as FLuc counter -1%, ELG1 genotox -5%, NPC1 prom act 1%, ELG1 repair inh -8% and Rab9 prom act -2%.
Screening CCOc1ccc2nc(C(C)O)[nH]c2c1 (stereo unspecified) returned FLuc counter 1%, ELG1 genotox 0%, SMN2 splice enh 13%, NPC1 prom act 0%, ELG1 repair inh inconclusive and Rab9 prom act 2%.
`O=C(CC(=O)N/N=C\c1c(Cl)cccc1Cl)NCc1ccccc1` gave FLuc counter 3%, ELG1 genotox -2%, SMN2 splice enh 15%, NPC1 prom act 0%, ELG1 repair inh -4% and Rab9 prom act 1%.
Screening Cc1ccc(Cc2cnc(NC(=O)c3cccs3)s2)cc1 returned FLuc counter 2.7µM*, ELG1 genotox -1%, SMN2 splice enh 14µM*, NPC1 prom act 2.8µM*, ELG1 repair inh inconclusive and Rab9 prom act inconclusive.
For Nc1cc2sc(-c3ccc(C(=O)O)cc3)nc2cc1Cl the results were FLuc counter 0.67µM*, ELG1 genotox inconclusive, SMN2 splice enh 1.4µM*, NPC1 prom act 0.79µM*, ELG1 repair inh inconclusive and Rab9 prom act 0.56µM*.
`O=C1NN(c2cccc(Br)c2)C(=O)/C1=C/c1cccs1` gave FLuc counter 9.5µM*, ELG1 genotox -1%, NPC1 prom act -1%, ELG1 repair inh -10% and Rab9 prom act 5%.
Screening Oc1ccc(-c2[nH]nc(-c3ccccc3)c2-c2nc3ccccc3[nH]2)cc1 returned FLuc counter -2%, ELG1 genotox 1%, SMN2 splice enh -9%, NPC1 prom act -3%, ELG1 repair inh -10% and Rab9 prom act 2%.
`Cc1ccc2c(c1)-c1nc(-c3ccc(Cl)cc3)cc(-c3coc4ccccc4c3=O)c1CO2` gave FLuc counter -4% and SMN2 splice enh 8%.
`C=CCCC(=O)Nc1nc(C)c(-c2csc(Nc3cc(Cl)ccc3OC)n2)s1` gave FLuc counter -12%, ELG1 genotox -6%, SMN2 splice enh -18%, NPC1 prom act -11%, ELG1 repair inh inconclusive and Rab9 prom act 1%.
